NIH3T3 tox: cytotoxic compounds in NIH 3T3 cells. hit rate 4.3% among 94,000. NIH 3T3 viability, CellTiter-Glo ATP luminescence, 48-72 h. Potency, µM (series often up to 96.7 µM), hits mostly inhibitors; note: nearly all actives have a fitted effect of over 55% in size
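First NIH 3T3 cells are plated at 400 cells/well; next compound is pinned in; then plates incubate 48 or 72 hr at 37 °C; finally CellTiter-Glo is added and luminescence read after 10 min.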
FLuc inh-1: inhibitors of firefly (Photinus pyralis) luciferase; P08659; purified P. pyralis luciferase, luminescence, biochemical; hit rate 2.5% among 76,000; Potency, µM (series often up to 115 µM), actives largely listed as inhibitors; AID 1347043; note: nearly all actives have a fitted effect of over 65% in size
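Inhibitors were tested against purified firefly luciferase in a biochemical, low-substrate format (both substrates at 10uM) and luminescence measured with a CCD imager.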
HEK cytotox: cytotoxic compounds in HEK 293 cells; HEK 293 viability, ATP luminescence (CellTiter-Glo), 48-72 h; Potency, µM (doses to about 115 µM), usual class: inhibitors; hit rate 6.6% among 94,000; AID 1345083; note: nearly all actives have a fitted effect of over 60% in size
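Read-out: CellTiter-Glo ATP luminescence. Cells: HEK 293, 250 cells/well. Exposure: 48 or 72 hr, 37 degree Celsius.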
hNpr1 antagonist: antagonists of human natriuretic peptide receptor Npr1; AID 1347048; HEK293 hNpr1 GloSensor cGMP, ANP-stimulated luminescence; P16066; hit rate 1.6% among 76,000; Potency, µM (highest dose often 46.3 µM), actives largely listed as inhibitors; calls by dose curve; note: nearly all actives have a fitted effect of over 60% in size
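Compound pre-incubated 30 min at room temperature on GloSensor-loaded HEK293 cells stably carrying hNpr1 and the pGS-40F cGMP biosensor. Stimulation uses hNppA at 0.1 nM final; luminescence is taken at baseline and 20 min post-agonist.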
FLuc SDR -ATP: binders stabilizing firefly luciferase, without ATP. shares compounds with FLuc inh-1. Purified FLuc-C-HiBiT, Nano-Glo HiBiT luminescence, no ATP. Potency, µM (highest dose often 32.7 µM), most hits filed as activators. hit rate 7.8% among 1,300; note: nearly all actives have a fitted effect of over 55% in size
FLuc SDR ATP: firefly luciferase binding stabilization, ATP added; shares compounds with FLuc inh-1; purified FLuc-C-HiBiT + ATP, HiBiT complementation luminescence; Potency, µM (series often up to 32.7 µM), hits mostly activators; hit rate 8.7% among 1,300; AID 1963319;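 note: signal reports ligand binding via conformational change of the enzyme rather than luciferase catalysis; nearly all actives have a fitted effect of over 55% in size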
FLuc inh-2: blocks firefly luciferase enzymatic activity. hit rate 42% among 1,300. Potency, µM (series often up to 32.7 µM), actives largely listed as inhibitors. shares compounds with FLuc inh-1. purified FLuc-C-HiBiT enzyme, luciferin luminescence; note: nearly all actives have a fitted effect of over 70% in size
Hits are given with their value; – = inactive; ? = inconclusive; · = not tested or not shown. Sampled rows, rich in hits. Any-hit rate of the full collection: about 11%. Unless noted, calls come from the whole dose curve; as a rule, active = well fitted curve in the direction sought with a large enough effect; inconclusive = small, poorly fitted or top-dose-only effect, or another doubt; inactive = no such curve, though single readings can be large; an effect the other way counts as inactive or inconclusive.

SMILES	NIH3T3 tox	FLuc inh-1	HEK cytotox	hNpr1 antagonist	FLuc SDR -ATP	FLuc SDR ATP	FLuc inh-2
CN(Cc1nccs1)c1ccc(-c2nc(-c3ccccc3F)no2)cn1	–	2.8µM	?	?	–	–	?
Nc1nc2c([nH]c(=S)n2C2OC(CO)C(O)C2O)c(=O)[nH]1 (centres undefined)	·	·	·	·	–	–	2.5µM
O=C(O)c1ccnc(-c2ccnc(NCCN3CCCCC3=O)n2)c1	–	1.41µM	–	–	–	11.1µM	?
O=C(c1ccoc1)N1CCC2(CCC2N2CCOCC2)CC1 (centres undefined)	–	·	–	·	·	·	·
CCN1C(=O)CCc2cc(NC(=O)c3ccc(C(C)C)cc3)ccc21	?	3.55µM	?	?	–	–	?
CN1CCCN(C(=O)c2ccco2)c2ccccc21	–	–	–	–	·	·	·
Cc1ccc(CNC(=O)c2cc3n(n2)CC(c2ccc(Cl)cc2)OC3)cc1 (centres undefined)	?	–	?	?	·	·	·
O=C(O)CCn1ncc2cc(OCc3ccc(-c4cccc(CO)c4)cc3)ccc21	?	20µM	–	–	–	–	?
COc1ccc(-n2ncc3c(NC4CCCC4)ncnc32)cc1	·	·	·	·	?	?	1.8µM
Cc1nc(N2CCC(NC(=O)c3cccc4[nH]ccc34)CC2)cc(C(F)(F)F)n1	?	–	?	–	·	·	·
O=C(NCc1ccc(F)cc1F)C1CCN(Cc2ccccc2-c2cccnc2)CC1	–	·	?	·	·	·	·
COc1ccc(NC(=O)c2cnc3c(c2)N(C(=O)Cc2cccc(C(F)(F)F)c2)CCC3)cc1OC	?	–	?	–	·	·	·
COc1ccc(CCN2CCC3(C2)C(=O)N(C)C(=O)N3C)cc1 (centres undefined)	–	·	–	·	·	·	·
Cc1[nH]nc2c1C(c1ccc(Cl)cc1)C(C#N)=C(N)O2 (centres undefined)	–	–	?	–	–	–	–
COc1ccc(CNC(=O)c2ccc3c(c2)N(C)C2CCCN2C3=O)c(OC)c1 (centres undefined)	–	–	?	–	·	·	·
COc1cccc(-c2noc(Nc3ccc4c(c3)OCCO4)n2)c1	–	0.32µM	?	5µM	?	?	1.6µM
CCn1ccnc1C1CCN(c2nc3ccccc3s2)CC1	–	3.2µM	?	?	–	–	?
N#Cc1cccnc1-c1cccc(C(=O)NCCNC(=O)c2ccccc2Cl)c1	–	·	–	·	·	·	·
Cc1ccc2nc(C3CCCN(Cc4cccs4)C3)[nH]c(=O)c2c1 (centres undefined)	–	·	?	·	·	·	·
CCOC(=O)[C@@H]1[C@@H](OC(N)=O)C(=O)N(Cc2ccccc2)C12CCN(C(=O)CC(C)C)CC2	–	·	?	·	·	·	·
COc1cccc(-c2cn3ncsc3n2)c1	·	·	·	·	–	–	?
Cc1ccc(-c2cc3c(=O)n(CCNC(=O)Cc4cccc(F)c4)ccn3n2)c(C)c1	?	3.5µM	?	–	?	?	5.6µM
COc1ccc(-c2cc3c(cn2)CN(Cc2ccncc2)CCN3)cc1	?	3.16µM	?	?	–	?	?
COCCN1CCCCCC(O)c2cc(C(=O)NCCc3c[nH]c4ccccc34)ccc21 (centres undefined)	?	?	?	–	·	·	·
Cn1nc(C(=O)NCc2cccnc2)c2c1CN(C(=O)c1ccc3ccccc3n1)C2	–	·	–	·	·	·	·
Oc1ccccc1-c1cnc2n[nH]c(-c3ccc4c(c3)OCO4)c2n1	?	?	?	–	·	·	·
COc1ccc(OC)c([S+](=O)([O-])c2nnn3c2nc(N2CCCCC2)c2ccccc23)c1	–	·	?	·	·	·	·
O=C(c1ccccc1)N1CCCC2(CNc3ncccc3[S+](=O)([O-])N2)C1 (centres undefined)	–	·	–	·	·	·	·
CC(C)C(=O)Nc1ccc(C2(C(=O)NC3CC3)CCCCC2)cc1	–	–	–	–	·	·	·

Screens as filed in PubChem BioAssay.
